Source: the supplement of paper PMC10849652
About 7,900 targets were measured; listed, in parts, are those with a hit and a random draw of the rest. About 0.6% of all pairs of compound and target were hits.

Experiments:
Assay in all cases: log2 fold change, soluble protein after heating vs DMSO (PISA); higher = thermal stabilisation; K562 cells, 10 uM, 30 min; active = over 0.2 and 3.5 SD of the protein, either way, in both replicates (recomputed)
[1] = compound: CC1=C(C=C(C=C1)NC(=O)C2=CC(=CC=C2)C(C)(C)C#N)NC3=CC4=C(C=C3)N=CN(C4=O)C
Outline: (§1)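 K562 cells (2×10^6 cells/mL) were treated with 10 μM compound for 30 min, and aliquots were heated for 3 min over 48°C-58°C. Pooled aliquots were extracted in PBS with 0.5% NP-40 at 4°C, and the supernatant after 21,000xg for 90 min was measured by TMTpro 16plex LC-MS/MS with channel sums equalised. Reported thermal stability, relative to control samples and from duplicates, is a log2 fold change.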

[2] = compound: CC1=C(C=C(C=C1)NC(=O)C2=CC(=CC=C2)N(C)C)NC(=O)C3=CC=C(C=C3)O
Outline: as §1

[3] = compound: CC1=CC=C(C=C1)SC2=C3C=C(SC3=CN=C2)C(=O)N
Outline: as §1

[4] = compound: CC1=NC(=CC=C1)C2=C(N=C(N2)C(C)(C)C)C3=CC4=NC=CN=C4C=C3
Outline: as §1

Nexturastat A = compound: CCCCN(Cc1ccc(C(=O)NO)cc1)C(=O)Nc1ccccc1 [Nexturastat A]
Outline: as §1

vemurafenib = compound: CCCS(=O)(=O)Nc1ccc(F)c(C(=O)c2c[nH]c3ncc(-c4ccc(Cl)cc4)cc23)c1F [vemurafenib]
Outline: as §1

[5] = compound: CCCS(=O)(=O)Nc1ccc(F)c(C(=O)c2c[nH]c3ncc(Cl)cc23)c1F
Outline: as §1

[6] = compound: CCCc1cc(C)[nH]c(=O)c1CNC(=O)c1cc(-c2ccnc(N3CCN(C)CC3)c2)cc2c1cnn2C(C)C
Outline: as §1

givinostat = compound: CCN(CC)Cc1ccc2cc(COC(=O)Nc3ccc(C(=O)NO)cc3)ccc2c1 [givinostat]
Outline: as §1

barasertib = compound: CCN(CCCOc1ccc2c(Nc3cc(CC(=O)Nc4cccc(F)c4)[nH]n3)ncnc2c1)CCOP(=O)(O)O [barasertib]
Outline: as §1

Measured: log2 fold change

POLR2D (UniProt O15514)
inactive: [1] -0.022 | [2] -0.005 | [3] 0.002 | [4] 0.004 | Nexturastat A 0.027 | vemurafenib 0.046 | [5] -0.006 | [6] -0.014 | givinostat -0.267 | barasertib -0.031

PSMD3 (UniProt O43242)
UniProt O43242, sequence (O43242 whole entry, looked up): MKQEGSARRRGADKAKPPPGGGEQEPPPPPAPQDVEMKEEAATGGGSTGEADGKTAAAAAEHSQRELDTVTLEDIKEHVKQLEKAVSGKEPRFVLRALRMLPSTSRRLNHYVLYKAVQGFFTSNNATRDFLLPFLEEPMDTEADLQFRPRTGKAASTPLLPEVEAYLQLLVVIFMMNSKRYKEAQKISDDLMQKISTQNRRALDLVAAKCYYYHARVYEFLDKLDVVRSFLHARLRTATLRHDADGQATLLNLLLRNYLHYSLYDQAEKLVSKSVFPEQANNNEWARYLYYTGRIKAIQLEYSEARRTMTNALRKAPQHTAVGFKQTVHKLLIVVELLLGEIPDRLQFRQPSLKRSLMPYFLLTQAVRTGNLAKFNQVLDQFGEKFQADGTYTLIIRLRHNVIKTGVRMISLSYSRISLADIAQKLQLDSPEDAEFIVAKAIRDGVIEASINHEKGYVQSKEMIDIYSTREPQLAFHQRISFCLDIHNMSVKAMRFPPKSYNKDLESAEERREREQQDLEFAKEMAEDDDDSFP
inactive: [1] 0.023 | [2] 0.022 | [3] -0.052 | [4] -0.024 | Nexturastat A 0.065 | vemurafenib -0.06 | [5] -0.032 | [6] 0.034 | givinostat -0.028 | barasertib -0.066

POP1 (UniProt Q99575)
inactive: [1] 0.03 | [2] -0.001 | [3] 0.004 | [4] -0.02 | Nexturastat A -0.011 | vemurafenib -0.004 | [5] 0.021 | [6] 0.018 | givinostat -0.009 | barasertib -0.042

PLD3 (UniProt Q8IV08)
inactive: [1] 0.002 | [2] 0.012 | [3] 0.034 | [4] 0.018 | Nexturastat A -0.081 | vemurafenib -0.007 | [5] 0.019 | [6] -0.028 | givinostat -0.072 | barasertib -0.013

PSMD6 (UniProt Q15008)
inactive: [1] -0.007 | [2] -0.004 | [3] -0.045 | [4] -0.045 | Nexturastat A 0.108 | vemurafenib -0.055 | [5] -0.014 | [6] 0.01 | givinostat -0.034 | barasertib -0.012

PIKFYVE (UniProt Q9Y2I7)
inactive: [1] -0.012 | [2] -0.02 | [3] 0.005 | [4] 0.006 | Nexturastat A 0.004 | vemurafenib 0.091 | [5] 0.109 | [6] -0.001 | givinostat 0.054 | barasertib 0.013

POLA1 (UniProt P09884)
UniProt P09884, sequence (P09884 whole entry, looked up): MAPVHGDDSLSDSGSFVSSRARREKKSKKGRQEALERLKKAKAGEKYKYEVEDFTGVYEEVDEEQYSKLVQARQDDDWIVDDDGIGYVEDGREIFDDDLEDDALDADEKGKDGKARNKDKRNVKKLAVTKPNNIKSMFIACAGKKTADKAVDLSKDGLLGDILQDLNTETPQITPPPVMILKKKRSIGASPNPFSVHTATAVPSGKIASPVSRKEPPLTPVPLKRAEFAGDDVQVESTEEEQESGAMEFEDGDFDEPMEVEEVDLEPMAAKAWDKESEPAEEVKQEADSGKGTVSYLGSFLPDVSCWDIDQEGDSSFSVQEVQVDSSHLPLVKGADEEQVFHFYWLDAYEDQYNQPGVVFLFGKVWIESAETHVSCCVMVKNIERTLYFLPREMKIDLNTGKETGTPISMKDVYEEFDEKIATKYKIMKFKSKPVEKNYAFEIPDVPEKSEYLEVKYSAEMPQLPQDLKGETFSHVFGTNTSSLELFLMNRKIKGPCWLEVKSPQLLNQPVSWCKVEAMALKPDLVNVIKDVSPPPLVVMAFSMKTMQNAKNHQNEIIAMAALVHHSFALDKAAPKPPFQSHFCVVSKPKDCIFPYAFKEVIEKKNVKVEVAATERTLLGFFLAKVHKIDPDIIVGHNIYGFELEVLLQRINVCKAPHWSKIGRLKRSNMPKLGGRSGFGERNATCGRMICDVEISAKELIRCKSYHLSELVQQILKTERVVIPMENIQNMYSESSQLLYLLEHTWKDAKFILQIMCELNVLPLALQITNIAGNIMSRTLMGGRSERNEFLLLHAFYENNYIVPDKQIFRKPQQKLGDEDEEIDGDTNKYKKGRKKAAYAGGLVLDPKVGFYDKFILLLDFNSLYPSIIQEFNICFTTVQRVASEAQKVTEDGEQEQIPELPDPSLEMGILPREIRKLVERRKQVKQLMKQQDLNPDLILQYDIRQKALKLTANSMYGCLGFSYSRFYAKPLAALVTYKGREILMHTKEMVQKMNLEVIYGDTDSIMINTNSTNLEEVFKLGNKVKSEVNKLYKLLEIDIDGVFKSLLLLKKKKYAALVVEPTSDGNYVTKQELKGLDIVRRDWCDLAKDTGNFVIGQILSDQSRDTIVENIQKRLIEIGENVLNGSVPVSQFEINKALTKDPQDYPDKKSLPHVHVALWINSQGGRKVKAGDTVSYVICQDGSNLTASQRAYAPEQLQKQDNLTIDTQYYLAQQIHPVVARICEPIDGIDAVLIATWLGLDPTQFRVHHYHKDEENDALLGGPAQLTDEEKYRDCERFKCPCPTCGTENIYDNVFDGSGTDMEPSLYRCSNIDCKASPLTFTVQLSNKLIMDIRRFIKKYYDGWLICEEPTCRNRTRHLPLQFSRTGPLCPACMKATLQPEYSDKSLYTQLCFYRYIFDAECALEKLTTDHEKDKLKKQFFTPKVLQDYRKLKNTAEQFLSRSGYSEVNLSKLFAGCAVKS
inactive: [1] -0.001 | [2] -0.029 | [3] -0.003 | [4] 0.052 | Nexturastat A -0.064 | vemurafenib 0.064 | [5] 0.053 | [6] 0.024 | givinostat 0.093 | barasertib 0.098

PI4K2A (UniProt Q9BTU6)
inactive: [1] -0.037 | [2] -0.02 | [3] 0.004 | [4] 0.023 | Nexturastat A -0.005 | vemurafenib 0.023 | [5] 0.015 | [6] -0.036 | givinostat -0.008 | barasertib -0.011

QKI (UniProt Q96PU8)
inactive: [1] 0.05 | [2] -0.037 | [3] 0.019 | [4] 0.036 | Nexturastat A -0.109 | vemurafenib 0.033 | [5] 0.084 | [6] -0.045 | givinostat 0.023 | barasertib -0.003

PEX7 (UniProt O00628)
inactive: [1] 0.061 | [2] -0.011 | [3] 0.025 | [4] -0.066 | Nexturastat A -0.041 | vemurafenib -0.049 | [5] 0.007 | [6] -0.035 | givinostat -0.107 | barasertib -0.089

PECAM1 (UniProt P16284)
inactive: [1] -0.092 | [2] -0.019 | [3] -0.013 | [4] -0.113 | Nexturastat A 0.068 | vemurafenib -0.049 | [5] 0.004 | [6] -0.015 | givinostat 0.01 | barasertib 0.028

PRPF38B (UniProt Q5VTL8)
UniProt Q5VTL8, sequence (Q5VTL8 whole entry, looked up): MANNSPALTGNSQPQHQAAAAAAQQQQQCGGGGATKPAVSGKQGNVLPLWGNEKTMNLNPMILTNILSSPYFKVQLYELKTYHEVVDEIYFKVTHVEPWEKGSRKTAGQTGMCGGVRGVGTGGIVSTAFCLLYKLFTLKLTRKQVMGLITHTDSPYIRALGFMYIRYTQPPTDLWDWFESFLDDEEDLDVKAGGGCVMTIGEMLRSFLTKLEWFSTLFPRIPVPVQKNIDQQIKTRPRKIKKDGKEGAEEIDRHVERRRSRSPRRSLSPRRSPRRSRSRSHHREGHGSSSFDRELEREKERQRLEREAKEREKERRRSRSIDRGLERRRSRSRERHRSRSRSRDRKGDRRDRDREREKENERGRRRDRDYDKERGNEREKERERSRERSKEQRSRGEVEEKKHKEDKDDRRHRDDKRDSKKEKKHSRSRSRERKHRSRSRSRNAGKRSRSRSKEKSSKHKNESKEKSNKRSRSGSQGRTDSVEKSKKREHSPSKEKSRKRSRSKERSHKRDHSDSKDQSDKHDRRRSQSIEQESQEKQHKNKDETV
inactive: [1] -0.001 | [2] 0.001 | [3] -0.012 | [4] 0.015 | Nexturastat A -0.011 | vemurafenib 0.043 | [5] 0.042 | [6] -0.006 | givinostat 0.007 | barasertib 0.012

PRKD2 isoform 3 (UniProt Q9BZL6)
inactive: [1] 0.296 | [2] -0.26 | [3] 0.117 | [4] 0.028 | Nexturastat A 0.006 | vemurafenib 0.024 | [5] 0.058 | [6] 0.083 | givinostat -0.009 | barasertib 0.093

PSMD9 (UniProt O00233)
inactive: [1] -0.012 | [2] 0.018 | [3] 0.021 | [4] 0.012 | Nexturastat A -0.068 | vemurafenib -0.014 | [5] -0.021 | [6] -0.016 | givinostat -0.004 | barasertib 0

PPP1CA (UniProt P62136)
inactive: [1] -0.024 | [2] -0.019 | [3] -0.071 | [4] 0.164 | Nexturastat A -0.09 | vemurafenib -0.023 | [5] -0.05 | [6] 0 | givinostat -0.009 | barasertib 0.035

PKM (UniProt P14618)
inactive: [1] -0.013 | [2] -0.005 | [3] 0.001 | [4] 0.014 | Nexturastat A -0.054 | vemurafenib -0.012 | [5] -0.01 | [6] -0.023 | givinostat 0 | barasertib -0.011

QRSL1 (UniProt Q9H0R6)
inactive: [1] -0.001 | [2] -0.079 | [3] 0.018 | [4] 0.041 | Nexturastat A -0.09 | vemurafenib 0.086 | [5] 0.061 | [6] 0.093 | givinostat 0.033 | barasertib 0.044

PTK2B (UniProt Q14289)
inactive: [1] -0.09 | [2] 0 | [3] 0.06 | [4] -0.008 | Nexturastat A 0.217 | vemurafenib -0.129 | [5] 0 | [6] 0.06 | givinostat 0.421 | barasertib 0.031

PGM3 isoform 4 (UniProt O95394)
inactive: [1] 0.013 | [2] -0.073 | [3] 0.021 | [4] 0.04 | Nexturastat A -0.01 | vemurafenib 0.017 | [5] 0.04 | [6] 0.008 | givinostat -0.044 | barasertib 0.017

PSME4 (UniProt Q14997)
inactive: [1] 0.017 | [2] -0.02 | [3] -0.024 | [4] -0.017 | Nexturastat A -0.034 | vemurafenib -0.014 | [5] -0.005 | [6] -0.043 | givinostat 0.022 | barasertib -0.007

PGGHG (UniProt Q32M88)
UniProt Q32M88, sequence (Q32M88 whole entry, looked up): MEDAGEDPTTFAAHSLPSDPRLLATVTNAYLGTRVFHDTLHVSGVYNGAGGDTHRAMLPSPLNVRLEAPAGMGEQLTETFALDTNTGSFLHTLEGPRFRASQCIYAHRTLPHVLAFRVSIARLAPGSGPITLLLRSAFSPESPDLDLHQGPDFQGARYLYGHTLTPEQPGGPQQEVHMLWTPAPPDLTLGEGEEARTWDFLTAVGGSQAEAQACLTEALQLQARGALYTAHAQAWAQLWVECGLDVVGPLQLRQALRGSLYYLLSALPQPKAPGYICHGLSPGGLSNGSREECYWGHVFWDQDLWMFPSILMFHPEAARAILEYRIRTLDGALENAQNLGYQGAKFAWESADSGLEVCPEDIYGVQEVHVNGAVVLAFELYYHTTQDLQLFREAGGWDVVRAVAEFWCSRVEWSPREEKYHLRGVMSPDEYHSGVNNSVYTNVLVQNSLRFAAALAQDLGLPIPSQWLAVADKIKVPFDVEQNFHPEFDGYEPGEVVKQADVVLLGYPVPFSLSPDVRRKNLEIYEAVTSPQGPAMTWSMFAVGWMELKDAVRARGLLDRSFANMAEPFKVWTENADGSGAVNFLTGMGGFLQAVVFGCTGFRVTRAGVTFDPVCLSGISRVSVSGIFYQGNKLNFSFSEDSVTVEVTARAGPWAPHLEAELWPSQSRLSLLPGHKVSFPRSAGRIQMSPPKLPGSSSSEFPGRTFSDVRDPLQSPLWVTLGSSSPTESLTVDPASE
inactive: [1] 0.017 | [2] -0.127 | [3] 0.197 | [4] -0.003 | Nexturastat A 0 | vemurafenib -0.044 | [5] -0.091 | [6] -0.175 | givinostat -0.003 | barasertib 0.001

PCLAF (UniProt Q15004)
UniProt Q15004, sequence (Q15004 whole entry, looked up): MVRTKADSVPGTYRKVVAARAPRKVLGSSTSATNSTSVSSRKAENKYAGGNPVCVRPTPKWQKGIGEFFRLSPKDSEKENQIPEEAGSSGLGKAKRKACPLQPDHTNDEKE
inactive: [1] -0.119 | [2] 0.031 | [3] -0.014 | [4] -0.009 | Nexturastat A -0.002 | vemurafenib -0.097 | [5] -0.083 | [6] 0.115 | givinostat -0.061 | barasertib -0.007

PTDSS1 (UniProt P48651)
inactive: [1] 0.005 | [2] -0.006 | [3] 0.08 | [4] -0.01 | Nexturastat A 0.192 | vemurafenib -0.055 | [5] 0.019 | [6] -0.007 | givinostat 0.072 | barasertib 0.03

PUM1 isoform 3 (UniProt Q14671)
inactive: [1] -0.011 | [2] 0.01 | [3] 0.011 | [4] 0.042 | Nexturastat A 0.06 | vemurafenib 0.02 | [5] 0.05 | [6] 0.002 | givinostat -0.03 | barasertib 0.011

PLCG1 isoform 2 (UniProt P19174)
UniProt P19174, sequence (P19174 whole entry, looked up): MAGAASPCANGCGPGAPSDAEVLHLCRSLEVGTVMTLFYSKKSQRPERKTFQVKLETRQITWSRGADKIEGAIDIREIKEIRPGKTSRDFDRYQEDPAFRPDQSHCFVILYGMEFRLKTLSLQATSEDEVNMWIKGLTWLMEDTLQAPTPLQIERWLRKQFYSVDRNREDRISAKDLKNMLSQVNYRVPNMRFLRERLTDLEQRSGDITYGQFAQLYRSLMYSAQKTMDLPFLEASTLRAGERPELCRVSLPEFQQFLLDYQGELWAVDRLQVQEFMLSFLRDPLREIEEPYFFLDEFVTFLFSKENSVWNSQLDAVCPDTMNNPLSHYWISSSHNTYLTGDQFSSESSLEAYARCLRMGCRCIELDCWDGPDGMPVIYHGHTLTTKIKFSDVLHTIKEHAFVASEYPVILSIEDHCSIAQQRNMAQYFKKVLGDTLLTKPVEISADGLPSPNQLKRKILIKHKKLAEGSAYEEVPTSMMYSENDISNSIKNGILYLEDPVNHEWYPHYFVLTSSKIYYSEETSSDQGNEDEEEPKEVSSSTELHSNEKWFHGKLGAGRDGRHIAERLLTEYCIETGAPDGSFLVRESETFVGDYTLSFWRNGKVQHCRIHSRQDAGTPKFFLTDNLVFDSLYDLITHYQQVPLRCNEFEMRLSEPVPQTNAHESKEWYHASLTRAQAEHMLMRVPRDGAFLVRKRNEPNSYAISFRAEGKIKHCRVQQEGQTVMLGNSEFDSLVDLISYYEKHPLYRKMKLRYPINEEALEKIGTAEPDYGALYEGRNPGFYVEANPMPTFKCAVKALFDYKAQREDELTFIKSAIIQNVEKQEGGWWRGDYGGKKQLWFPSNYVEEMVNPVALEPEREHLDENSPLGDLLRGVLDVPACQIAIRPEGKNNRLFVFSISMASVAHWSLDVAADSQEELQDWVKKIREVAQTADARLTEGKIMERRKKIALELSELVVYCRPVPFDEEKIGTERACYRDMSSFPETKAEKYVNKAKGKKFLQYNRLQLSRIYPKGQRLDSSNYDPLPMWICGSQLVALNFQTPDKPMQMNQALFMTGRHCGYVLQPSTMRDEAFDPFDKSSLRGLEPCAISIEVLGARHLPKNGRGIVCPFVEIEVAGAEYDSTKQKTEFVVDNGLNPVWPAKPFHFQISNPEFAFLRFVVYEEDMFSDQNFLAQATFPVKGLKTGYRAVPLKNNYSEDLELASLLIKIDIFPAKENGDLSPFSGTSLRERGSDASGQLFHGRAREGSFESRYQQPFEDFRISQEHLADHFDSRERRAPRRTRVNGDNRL
inactive: [1] 0.045 | [2] -0.011 | [3] 0.039 | [4] -0.012 | Nexturastat A 0.019 | vemurafenib 0.003 | [5] 0.079 | [6] -0.019 | givinostat -0.013 | barasertib 0.031

PURA (UniProt Q00577)
inactive: [1] 0.032 | [2] 0.032 | [3] -0.101 | [4] -0.121 | Nexturastat A 0.112 | vemurafenib -0.111 | [5] -0.143 | [6] 0.144 | givinostat -0.008 | barasertib -0.091

PCID2 (UniProt Q5JVF3)
inactive: [1] 0.024 | [2] -0.026 | [3] -0.066 | [4] 0.033 | Nexturastat A 0.153 | vemurafenib 0.069 | [5] 0.202 | [6] 0.071 | givinostat 0.114 | barasertib -0.016

PPT2 isoform 3 (UniProt Q9UMR5)
inactive: [1] -0.064 | [2] -0.002 | [3] 0.025 | [4] 0.078 | Nexturastat A 0 | vemurafenib -0.001 | [5] 0.052 | [6] 0.002 | givinostat 0.041 | barasertib -0.017

PPP4R3B (UniProt Q5MIZ7)
inactive: [1] 0.006 | [2] 0.014 | [3] 0.008 | [4] 0.024 | Nexturastat A -0.063 | vemurafenib 0.017 | [5] 0.009 | [6] -0.017 | givinostat 0.049 | barasertib 0.029

PSMC6 (UniProt P62333)
UniProt P62333, sequence (P62333 whole entry, looked up): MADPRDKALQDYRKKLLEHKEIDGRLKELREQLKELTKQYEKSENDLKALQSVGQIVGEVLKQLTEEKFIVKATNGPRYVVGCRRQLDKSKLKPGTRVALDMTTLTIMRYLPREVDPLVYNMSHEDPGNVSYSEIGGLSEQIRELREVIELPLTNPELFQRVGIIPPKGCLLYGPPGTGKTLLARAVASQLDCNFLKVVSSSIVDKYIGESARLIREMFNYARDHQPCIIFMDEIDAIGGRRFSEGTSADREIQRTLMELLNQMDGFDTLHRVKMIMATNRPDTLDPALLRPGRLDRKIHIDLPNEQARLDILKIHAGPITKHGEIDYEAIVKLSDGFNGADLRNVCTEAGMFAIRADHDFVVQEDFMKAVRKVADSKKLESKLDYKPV
inactive: [1] 0 | [2] 0.022 | [3] -0.034 | [4] -0.043 | Nexturastat A 0.034 | vemurafenib -0.067 | [5] -0.069 | [6] 0.01 | givinostat -0.081 | barasertib -0.055
